Laboratory results published in PubChem BioAssay AID1159580 (chemical genetic matrix, 2015).
Screen size: about 5,500 compounds; about 2,000 (36%) were called active. Another 18% or so got no clear call; they are omitted. Rule as the data show it: active = normalized growth mostly below about 0.91 (no sharp cut-off); inconclusive = no clear call, values can overlap the other calls; inactive = mostly above about 0.92. This is one part of the list.

Experiment: chemical genetic growth profiling, strain panel (AID 1159580);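 also: tested at 20 µM; growth read once vehicle control cultures reached saturation at 30 °C; 1 = growth at the plate median or of vehicle wells; lower values mean less growth of the strain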
Details: S. cerevisiae deletion strains, growth OD

Measured: normalized growth

CC(=O)Oc1ccccc1C(=O)O
inactive: locus YAL021C, strain ccr4, stronger effect = lower value 0.993 | locus YAL026C, strain drs2, stronger effect = lower value 1 | locus YAL030W, strain snc1, stronger effect = lower value 1 | locus YAL040C, strain CLN3, stronger effect = lower value 0.996 | locus YBL061C, strain skt5, stronger effect = lower value 0.989 | locus YBR009C, strain hhf1, stronger effect = lower value 1.03 | locus YBR023C, strain chs3, stronger effect = lower value 1 | locus YBR171W, strain sec66, stronger effect = lower value 0.985 | locus YBR231C, strain swc5, stronger effect = lower value 1.01 | locus YBR279W, strain paf1, stronger effect = lower value 0.992 | locus YCL011C, strain gbp2, stronger effect = lower value 1 | locus YCL016C, strain dcc1, stronger effect = lower value 0.983 | locus YCL061C, strain MRC1 (second series), stronger effect = lower value 1 | locus YCL069W, strain vba3, stronger effect = lower value 1 | locus YCR088W, strain abp1, stronger effect = lower value 0.989 | locus YDL005C, strain med2, stronger effect = lower value 0.985 | locus YDL040C, strain nat1, stronger effect = lower value 0.996 | locus YDR001C, strain nth1, stronger effect = lower value 0.995 | locus YDR069C, strain doa4, stronger effect = lower value 1.01 | locus YDR137W, strain rgp1, stronger effect = lower value 1 | locus YDR150W, strain NUM1, stronger effect = lower value 0.992 | locus YDR159W, strain sac3, stronger effect = lower value 0.938 | locus YDR195W, strain ref2 1 | locus YDR297W, strain sur2, stronger effect = lower value 1.01 | locus YDR334W, strain swr1, stronger effect = lower value 0.991 | locus YDR335W, strain msn5, stronger effect = lower value 1.03 | locus YDR392W, strain spt3, stronger effect = lower value 0.906 | locus YEL003W, strain gim4, stronger effect = lower value 1.01 | locus YEL037C, strain rad23, stronger effect = lower value 0.998 | locus YEL061C, strain CIN8 (second series), stronger effect = lower value 0.996 | locus YER002W, strain NOP16, stronger effect = lower value 0.988 | locus YER015W, strain faa2, stronger effect = lower value 1.01 | locus YER016W, strain bim1, stronger effect = lower value 0.977 | locus YER111C, strain swi4, stronger effect = lower value 0.985 | locus YER155C, strain BEM2 (second series), stronger effect = lower value 0.996 | locus YFR010W, strain ubp6, stronger effect = lower value 1.09 | locus YGL167C, strain pmr1, stronger effect = lower value 1 | locus YGL173C, strain kem1, stronger effect = lower value 1 | locus YGL227W, strain vid30, stronger effect = lower value 0.989 | locus YGL240W, strain doc1, stronger effect = lower value 1 | locus YGL253W, strain hxk2, stronger effect = lower value 1.03 | locus YHR013C, strain ard1, stronger effect = lower value 0.969 | locus YHR027C, strain rpn1, stronger effect = lower value 1.02 | locus YHR030C, strain SLT2, stronger effect = lower value 1.03 | locus YHR079C, strain IRE1, stronger effect = lower value 1.04 | locus YHR142W, strain chs7, stronger effect = lower value 1.01 | locus YJL092W, strain hpr5, stronger effect = lower value 1 | locus YJL095W, strain BCK1 (second series), stronger effect = lower value 0.989 | locus YJL095W, strain BCK1, stronger effect = lower value 1.05 | locus YJL115W, strain asf1, stronger effect = lower value 0.988 | locus YJL129C, strain trk1, stronger effect = lower value 0.995 | locus YJL154C, strain vps35, stronger effect = lower value 0.989 | locus YJL164C, strain tpk1, stronger effect = lower value 0.999 | locus YJL166W, strain qcr8, stronger effect = lower value 1.01 | locus YJL187C, strain SWE1, stronger effect = lower value 0.987 | locus YJR066W, strain TOR1, stronger effect = lower value 0.978 | locus YKL160W, strain elf1, stronger effect = lower value 0.971 | locus YKR026C, strain gcn3, stronger effect = lower value 0.994 | locus YKR091W, strain srl3, stronger effect = lower value 1 | locus YLL001W, strain dnm1, stronger effect = lower value 0.974 | locus YLL026W, stronger effect = lower value 0.992 | locus YLL041C, strain sdh2, stronger effect = lower value 0.983 | locus YLR027C, strain aat2, stronger effect = lower value 1.01 | locus YLR113W, strain HOG1, stronger effect = lower value 1.01 | locus YLR221C, strain rsa3, stronger effect = lower value 0.996 | locus YLR258W, strain gsy2, stronger effect = lower value 0.997 | locus YLR262C, strain YPT6 (second series), stronger effect = lower value 0.984 | locus YLR320W, strain mms22, stronger effect = lower value 0.975 | locus YLR342W, strain FKS1, stronger effect = lower value 0.997 | locus YLR357W, strain rsc2, stronger effect = lower value 0.964 | locus YLR370C, strain arc18, stronger effect = lower value 1 | locus YLR384C, strain iki3, stronger effect = lower value 0.971 | locus YML120C, strain ndi1, stronger effect = lower value 1.02 | locus YMR058W, strain fet3, stronger effect = lower value 1 | locus YMR125W, strain sto1, stronger effect = lower value 0.997 | locus YMR129W, stronger effect = lower value 0.985 | locus YMR205C, strain PFK2, stronger effect = lower value 1.02 | locus YMR231W, strain pep5, stronger effect = lower value 0.994 | locus YNL071W, strain lat1, stronger effect = lower value 0.998 | locus YNL153C, strain GIM3, stronger effect = lower value 0.994 | locus YNL175C, strain NOP13, stronger effect = lower value 0.989 | locus YNL183C, strain NPR1, stronger effect = lower value 0.997 | locus YNL197C, strain WHI3, stronger effect = lower value 0.995 | locus YNL209W, strain ssb2, stronger effect = lower value 1.02 | locus YNL224C, strain SQS1, stronger effect = lower value 0.988 | locus YNL248C, strain rpa49, stronger effect = lower value 0.956 | locus YNL322C, strain KRE1 (second series), stronger effect = lower value 0.966 | locus YNR049C, strain mso1, stronger effect = lower value 1 | locus YOR001W, strain rrp6, stronger effect = lower value 1.02 | locus YOR070C, strain gyp1, stronger effect = lower value 0.998 | locus YOR080W, strain dia2, stronger effect = lower value 1 | locus YOR083W, strain WHI5 (second series), stronger effect = lower value 1.01 | locus YOR083W, strain WHI5, stronger effect = lower value 0.929 | locus YOR106W, strain vam3, stronger effect = lower value 0.994 | locus YOR231W, strain MKK1, stronger effect = lower value 1.06 | locus YOR265W, strain rbl2, stronger effect = lower value 1.02 | locus YOR270C, strain vph1, stronger effect = lower value 1.04 | locus YOR290C, strain snf2, stronger effect = lower value 0.989 | locus YPL051W, strain arl3, stronger effect = lower value 1 | locus YPL055C, strain LGE1, stronger effect = lower value 0.969 | locus YPL078C, strain atp4, stronger effect = lower value 0.984 | locus YPL106C, strain sse1, stronger effect = lower value 0.976 | locus YPL240C, strain hsp82, stronger effect = lower value 1 | locus YPL241C, strain CIN2, stronger effect = lower value 0.999 | locus YPL256C, strain CLN2, stronger effect = lower value 1.03
